This note sets out measurements from the supplement of paper PMC10849652.

Targets with a hit are over-represented here; the source holds about 8,800 in all. About 0.5% of all pairs of compound and target were hits. A number with no mark means an inactive call.

Holding throughout (assay): log2 fold change, soluble protein after heating vs DMSO (PISA); higher = thermal stabilisation; K562 lysate, 10 uM; active = over 0.2 and 3.5 SD of the protein, either way, in both replicates (recomputed)
Compound in assay [1]: C1=CC=C(C=C1)[C@H](COC2=CC3=C(C=C2)NC(=O)N3)NC(=O)C4=CC=CN(C4=O)CC5=CC(=C(C=C5)F)F
An outline of the steps:
(§1)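 Pellets of K562 cells were dounce-homogenised in PBS pH 7.4 with 1 mM MgCl2, and the crude extract was held at 1 mg/mL protein for a 30 min treatment with 10 μM compound. Aliquots were heated for 3 min over 48°C-58°C and pooled before NP-40 was added to 0.5% at 4°C. The supernatant from 21,000xg for 90 min was quantified by TMTpro 16plex LC-MS/MS with channel sums equalised. Values are reported from duplicates as log-two fold change in thermal stability relative to solvent controls.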

Compound in assay [2]: CC1=C(SC2=C1C(=N[C@H](C3=NN=C(N32)C)CC(=O)N)C4=CC=C(C=C4)Cl)C
Put shortly:
as §1

Compound in assay [3]: c1ccc([C@@H]2C[C@H]2NC2CCNCC2)cc1
Put shortly: as §1

Compound in assay [4]: CC1=C2C(=CC=C1)N=C(N(C2=O)C3=CC=CC=C3C)CN4C=NC5=C(N=CN=C54)N
Put shortly: as §1

Compound in assay [5]: Cc1sc2c(c1C)C(c1ccc(Cl)cc1)=N[C@@H](CC(=O)OC(C)(C)C)c1nnc(C)n1-2
Put shortly:
as §1

UniProt Q6P3W2, sequence (Q6P3W2 whole entry, looked up): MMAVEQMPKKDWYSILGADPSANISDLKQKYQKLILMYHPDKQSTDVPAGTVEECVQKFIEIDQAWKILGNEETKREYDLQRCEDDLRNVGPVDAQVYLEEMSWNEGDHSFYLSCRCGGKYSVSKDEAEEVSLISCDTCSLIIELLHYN
UniProt P30622, sequence (P30622 whole entry, looked up): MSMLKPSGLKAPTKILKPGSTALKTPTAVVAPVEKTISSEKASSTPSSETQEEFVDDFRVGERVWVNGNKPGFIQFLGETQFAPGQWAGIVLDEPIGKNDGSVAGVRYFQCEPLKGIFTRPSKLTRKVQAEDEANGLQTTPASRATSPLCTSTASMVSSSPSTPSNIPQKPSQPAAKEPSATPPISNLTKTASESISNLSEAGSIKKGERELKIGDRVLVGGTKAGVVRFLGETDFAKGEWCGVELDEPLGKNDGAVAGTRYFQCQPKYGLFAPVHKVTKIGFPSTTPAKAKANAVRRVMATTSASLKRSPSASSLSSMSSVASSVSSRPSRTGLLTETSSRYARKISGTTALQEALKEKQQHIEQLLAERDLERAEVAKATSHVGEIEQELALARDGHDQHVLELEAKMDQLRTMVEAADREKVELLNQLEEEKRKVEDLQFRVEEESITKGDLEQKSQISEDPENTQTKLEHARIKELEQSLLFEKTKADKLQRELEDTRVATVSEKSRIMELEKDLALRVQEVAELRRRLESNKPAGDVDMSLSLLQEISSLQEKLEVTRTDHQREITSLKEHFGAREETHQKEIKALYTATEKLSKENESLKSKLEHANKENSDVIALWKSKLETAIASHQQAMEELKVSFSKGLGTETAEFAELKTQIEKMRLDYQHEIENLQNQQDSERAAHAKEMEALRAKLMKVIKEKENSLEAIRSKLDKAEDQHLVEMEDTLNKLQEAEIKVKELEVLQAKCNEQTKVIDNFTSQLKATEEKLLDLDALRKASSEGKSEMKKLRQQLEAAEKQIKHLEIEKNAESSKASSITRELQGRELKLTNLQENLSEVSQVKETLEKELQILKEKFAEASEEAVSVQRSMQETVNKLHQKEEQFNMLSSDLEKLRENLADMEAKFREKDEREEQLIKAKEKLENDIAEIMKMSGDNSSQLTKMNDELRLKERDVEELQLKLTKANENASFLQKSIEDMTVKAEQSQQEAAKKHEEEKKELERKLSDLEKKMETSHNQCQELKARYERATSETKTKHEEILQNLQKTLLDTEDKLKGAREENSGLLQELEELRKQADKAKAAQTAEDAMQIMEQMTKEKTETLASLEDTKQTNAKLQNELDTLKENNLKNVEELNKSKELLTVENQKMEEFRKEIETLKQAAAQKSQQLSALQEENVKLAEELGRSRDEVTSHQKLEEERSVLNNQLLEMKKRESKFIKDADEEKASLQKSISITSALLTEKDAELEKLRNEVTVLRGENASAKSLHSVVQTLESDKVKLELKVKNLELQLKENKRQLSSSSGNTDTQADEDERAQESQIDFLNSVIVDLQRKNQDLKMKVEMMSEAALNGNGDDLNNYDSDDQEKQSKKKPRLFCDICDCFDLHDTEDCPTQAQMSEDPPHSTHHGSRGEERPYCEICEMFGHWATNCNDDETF
UniProt P51530, sequence (P51530 whole entry, looked up): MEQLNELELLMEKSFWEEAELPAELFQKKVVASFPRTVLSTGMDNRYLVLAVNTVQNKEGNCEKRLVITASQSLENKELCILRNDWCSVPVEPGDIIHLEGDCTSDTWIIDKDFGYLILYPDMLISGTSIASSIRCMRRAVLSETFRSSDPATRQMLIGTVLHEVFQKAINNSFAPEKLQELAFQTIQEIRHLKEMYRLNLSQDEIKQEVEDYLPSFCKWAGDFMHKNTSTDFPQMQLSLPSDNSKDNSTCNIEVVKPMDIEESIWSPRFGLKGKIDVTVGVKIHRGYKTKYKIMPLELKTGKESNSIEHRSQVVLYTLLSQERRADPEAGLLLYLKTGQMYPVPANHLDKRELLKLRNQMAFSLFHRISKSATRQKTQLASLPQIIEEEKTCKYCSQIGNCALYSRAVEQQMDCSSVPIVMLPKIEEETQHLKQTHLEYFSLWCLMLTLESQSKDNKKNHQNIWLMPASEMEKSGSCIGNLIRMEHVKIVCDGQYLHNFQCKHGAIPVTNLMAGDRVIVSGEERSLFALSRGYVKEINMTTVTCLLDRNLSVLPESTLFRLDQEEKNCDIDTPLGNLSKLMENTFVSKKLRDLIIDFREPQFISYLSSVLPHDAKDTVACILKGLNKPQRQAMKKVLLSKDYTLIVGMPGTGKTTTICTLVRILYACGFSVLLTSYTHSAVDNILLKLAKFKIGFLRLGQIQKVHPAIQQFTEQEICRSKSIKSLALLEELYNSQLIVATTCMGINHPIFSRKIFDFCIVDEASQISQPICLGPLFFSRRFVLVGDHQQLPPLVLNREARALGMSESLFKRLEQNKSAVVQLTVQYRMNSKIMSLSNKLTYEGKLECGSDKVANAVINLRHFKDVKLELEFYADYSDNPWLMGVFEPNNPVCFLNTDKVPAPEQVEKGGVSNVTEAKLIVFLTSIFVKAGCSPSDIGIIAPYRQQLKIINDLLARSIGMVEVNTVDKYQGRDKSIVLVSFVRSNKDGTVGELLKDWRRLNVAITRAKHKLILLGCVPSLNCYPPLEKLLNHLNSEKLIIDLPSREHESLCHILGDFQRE
UniProt Q08345, sequence (Q08345 whole entry, looked up): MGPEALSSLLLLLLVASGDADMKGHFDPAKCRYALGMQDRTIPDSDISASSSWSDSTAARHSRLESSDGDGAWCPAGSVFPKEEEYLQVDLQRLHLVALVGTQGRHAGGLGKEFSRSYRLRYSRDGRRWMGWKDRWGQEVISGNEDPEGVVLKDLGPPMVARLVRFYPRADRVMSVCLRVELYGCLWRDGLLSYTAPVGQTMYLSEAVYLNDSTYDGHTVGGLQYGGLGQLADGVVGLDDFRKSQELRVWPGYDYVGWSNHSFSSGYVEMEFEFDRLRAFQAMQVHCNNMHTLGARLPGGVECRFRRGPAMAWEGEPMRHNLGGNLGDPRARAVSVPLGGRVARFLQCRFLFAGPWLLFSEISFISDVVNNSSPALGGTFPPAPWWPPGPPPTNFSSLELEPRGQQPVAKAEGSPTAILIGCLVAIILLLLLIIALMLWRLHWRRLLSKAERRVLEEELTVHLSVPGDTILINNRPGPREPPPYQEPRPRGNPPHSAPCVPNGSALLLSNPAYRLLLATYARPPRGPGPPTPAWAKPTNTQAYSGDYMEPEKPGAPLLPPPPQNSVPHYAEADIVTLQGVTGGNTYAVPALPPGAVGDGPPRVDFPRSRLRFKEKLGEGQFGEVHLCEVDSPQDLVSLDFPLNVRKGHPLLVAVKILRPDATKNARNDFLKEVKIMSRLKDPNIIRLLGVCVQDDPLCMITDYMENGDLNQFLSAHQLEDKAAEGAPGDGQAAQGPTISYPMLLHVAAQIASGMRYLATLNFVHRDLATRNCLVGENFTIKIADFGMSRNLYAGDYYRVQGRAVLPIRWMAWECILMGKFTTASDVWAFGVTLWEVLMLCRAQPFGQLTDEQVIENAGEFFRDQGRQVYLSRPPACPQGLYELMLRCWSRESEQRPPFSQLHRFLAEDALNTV
UniProt Q8IWV2, sequence (Q8IWV2 whole entry, looked up): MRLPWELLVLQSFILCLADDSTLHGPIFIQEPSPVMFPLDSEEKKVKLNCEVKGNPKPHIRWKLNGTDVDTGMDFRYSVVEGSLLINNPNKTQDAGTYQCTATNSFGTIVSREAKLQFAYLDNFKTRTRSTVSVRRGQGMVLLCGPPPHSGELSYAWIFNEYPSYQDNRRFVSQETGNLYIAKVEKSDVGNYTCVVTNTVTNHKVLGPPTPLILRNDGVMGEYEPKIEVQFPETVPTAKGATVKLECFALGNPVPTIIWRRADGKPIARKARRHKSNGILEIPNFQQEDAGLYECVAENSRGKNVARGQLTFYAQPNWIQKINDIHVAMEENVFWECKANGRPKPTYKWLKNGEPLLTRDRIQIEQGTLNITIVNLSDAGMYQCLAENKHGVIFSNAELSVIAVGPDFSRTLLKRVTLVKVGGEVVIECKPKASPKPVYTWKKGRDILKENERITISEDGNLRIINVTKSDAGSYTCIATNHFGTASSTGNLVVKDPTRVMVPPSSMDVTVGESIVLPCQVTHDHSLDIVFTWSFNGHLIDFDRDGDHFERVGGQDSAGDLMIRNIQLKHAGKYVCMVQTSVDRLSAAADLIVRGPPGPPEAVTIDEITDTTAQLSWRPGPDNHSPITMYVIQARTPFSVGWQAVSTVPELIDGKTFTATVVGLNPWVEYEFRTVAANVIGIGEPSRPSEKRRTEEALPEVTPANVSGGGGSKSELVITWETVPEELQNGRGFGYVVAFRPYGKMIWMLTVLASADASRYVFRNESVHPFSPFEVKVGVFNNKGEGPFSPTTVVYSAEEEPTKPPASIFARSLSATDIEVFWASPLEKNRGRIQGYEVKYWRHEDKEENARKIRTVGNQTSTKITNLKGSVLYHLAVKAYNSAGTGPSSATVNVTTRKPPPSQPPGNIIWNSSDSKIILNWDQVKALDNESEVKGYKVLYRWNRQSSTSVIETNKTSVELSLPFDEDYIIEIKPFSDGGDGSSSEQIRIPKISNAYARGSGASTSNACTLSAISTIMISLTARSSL
UniProt Q9BSY9, sequence (Q9BSY9 whole entry, looked up): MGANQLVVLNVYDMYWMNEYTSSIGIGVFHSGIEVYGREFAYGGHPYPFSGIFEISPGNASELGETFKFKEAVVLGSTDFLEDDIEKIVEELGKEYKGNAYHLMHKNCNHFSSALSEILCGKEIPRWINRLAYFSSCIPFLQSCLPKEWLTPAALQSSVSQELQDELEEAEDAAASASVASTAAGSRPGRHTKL
UniProt O14810, sequence (O14810 whole entry, looked up): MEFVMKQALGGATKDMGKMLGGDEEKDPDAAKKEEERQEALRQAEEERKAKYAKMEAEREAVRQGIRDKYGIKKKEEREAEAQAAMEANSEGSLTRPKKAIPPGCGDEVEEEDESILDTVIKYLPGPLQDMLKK

As to CSDE1 isoform 3 (UniProt O75534), the log2 fold change was -0.18 in assay [1], -0.098 in assay [2] and 0.043 in assay [3].
As for CPLX1 (UniProt O14810), the results for the log2 fold change in assay [4] and in assay [5] were -0.08 and -0.239, respectively.
On to CYP4V2 (UniProt Q6ZWL3), for which the values for the log2 fold change in assay [1], in assay [2] and in assay [5] were -0.119, 0.188 and 0.035, respectively.
On to DESI2 (UniProt Q9BSY9), for which the log2 fold change was -0.142 in assay [4] and -0.038 in assay [3].
On to DNM2 isoform 4 (UniProt P50570), for which the results for the log2 fold change in assay [5] and in assay [3] were 0.025 and -0.043, respectively.
For the target DNA2 (UniProt P51530), the log2 fold change in assay [4] was 0.047; in assay [5] it was 0.072; in assay [3], 0.026.
For CNTN4 (UniProt Q8IWV2), the log2 fold change in assay [1] is 0.046; in assay [2], 0.073; in assay [4], 0.105; in assay [3] it was -0.319.
As for DDR1 isoform 5 (UniProt Q08345), the log2 fold change in assay [1] was -0.1; in assay [2], 0.057; in assay [5], -0.09; in assay [3] it was 0.135.
Take COL12A1 (UniProt Q99715): the log2 fold change was 0.08 in assay [4] and -0.078 in assay [5].
Consider DCTN1 isoform 4 (UniProt Q14203), for which the log2 fold change in assay [4] was 0.013; in assay [5], -0.13; in assay [3], -0.452.
As for CLIP1, A0A3B3ITA2, the log2 fold change in assay [4] is 0.035; in assay [3] it was -0.123.
As for DHX32 (UniProt Q7L7V1), the log2 fold change in assay [4] is -0.086; in assay [3], -0.009.
Consider CNK3/IPCEF1 isoform 2 (UniProt G9CGD6), for which the log2 fold change in assay [4] is -0.032; in assay [5], 0; in assay [3] it was -0.817.
CLIP1 isoform 2 (UniProt P30622): the log2 fold change in assay [1] is 0.11; in assay [2], -0.03; in assay [5] it was 0.009; in assay [3] it was -0.002.
In the same order, the values of DONSON (UniProt Q9NYP3) are -0.043, 0.068, 0.013 and -0.243.
DNAJC24 (UniProt Q6P3W2): the log2 fold change in assay [4] was 0.007; in assay [5], 0.024; in assay [3] it was 0.055.
